What all share (assay): DAPPL (digital affinity profiling via proximity ligation, sequencing); 10 mM Tris-HCl pH 7.5, 50 mM NaCl, 1 mM DTT, 4% glycerol, room temperature, 30 min; GST-TFs on glutathione beads, 16-mer random dsDNA library, 0.1% formaldehyde crosslink after washing; high values mean tight binding
One assay addresses T1, FEV (Homo sapiens, UniProt Q99581 1-238).
T1 sequence: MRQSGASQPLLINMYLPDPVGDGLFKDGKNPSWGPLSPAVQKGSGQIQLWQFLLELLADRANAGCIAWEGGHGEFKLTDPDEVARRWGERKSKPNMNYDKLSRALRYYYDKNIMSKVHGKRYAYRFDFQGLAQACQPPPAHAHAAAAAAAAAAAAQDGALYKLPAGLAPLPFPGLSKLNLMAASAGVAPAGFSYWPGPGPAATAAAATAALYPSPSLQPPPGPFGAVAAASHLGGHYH
Particulars: protein: recombinant; tags: N-terminal GST; dsDNA, one strand shown. The method, boiled down: (§1)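 In yeast, human transcription factors were expressed with a GST fusion, then pulled down on glutathione beads and given DNA barcodes. Pooled with a tag-only sample, they were exposed to 200 nmole of a 16-mer random double-stranded DNA library (Tris/NaCl/DTT/glycerol buffer, room temperature, 30 min), washed, crosslinked with 0.1% formaldehyde, proximity-ligated using BsaI/T4 ligase for 1 h at 37 °C, PCR-amplified and read on an Illumina NextSeq500. Each hexamer's frequency of reads for a factor, divided by the matching frequency for the tag-only sample, gives the binding signal.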

Another assay deals with ETV5 (Homo sapiens, UniProt P41161 1-510). Particulars: protein: recombinant; tags: N-terminal GST; dsDNA, one strand shown. The method, boiled down:
as §1

Another assay addresses HSF1 (Homo sapiens, UniProt Q00613 1-529). Particulars: protein: recombinant; tags: N-terminal GST; chain copies: 3; dsDNA, one strand shown. The method, boiled down: as §1
Another assay addresses T2, SPIC (Homo sapiens, UniProt Q8N5J4 1-248).
T2 sequence: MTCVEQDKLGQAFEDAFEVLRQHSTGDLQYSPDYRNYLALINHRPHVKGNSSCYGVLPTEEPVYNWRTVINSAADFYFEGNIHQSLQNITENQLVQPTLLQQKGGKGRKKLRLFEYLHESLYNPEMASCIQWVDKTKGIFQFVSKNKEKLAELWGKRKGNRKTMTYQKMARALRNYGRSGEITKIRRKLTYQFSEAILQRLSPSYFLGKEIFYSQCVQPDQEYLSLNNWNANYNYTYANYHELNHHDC
The note with it: protein: recombinant; tags: N-terminal GST; dsDNA, one strand shown. The method in brief: as §1

In a further assay the target is ELF4 (Homo sapiens, UniProt Q99607 1-663). Particulars: protein: recombinant; tags: N-terminal GST; dsDNA, one strand shown. The method, boiled down:
as §1

The next assay has as its target T3, ELK4 (Homo sapiens, UniProt P28324-2 1-405).
T3 sequence: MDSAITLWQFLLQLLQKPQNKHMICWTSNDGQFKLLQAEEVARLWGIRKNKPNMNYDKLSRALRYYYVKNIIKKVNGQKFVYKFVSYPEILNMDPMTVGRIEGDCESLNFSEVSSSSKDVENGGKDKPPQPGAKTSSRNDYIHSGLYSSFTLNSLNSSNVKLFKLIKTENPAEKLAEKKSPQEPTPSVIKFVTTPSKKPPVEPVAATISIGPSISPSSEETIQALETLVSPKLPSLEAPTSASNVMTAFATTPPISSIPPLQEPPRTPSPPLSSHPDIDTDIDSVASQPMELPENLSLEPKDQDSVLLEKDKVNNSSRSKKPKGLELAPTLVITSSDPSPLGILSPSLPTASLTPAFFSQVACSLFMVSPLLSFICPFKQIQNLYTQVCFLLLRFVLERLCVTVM
The note with it: protein: recombinant; tags: N-terminal GST; dsDNA, one strand shown. The method in brief:
as §1

Another assay addresses T4, ETV2 (Homo sapiens, UniProt O00321 1-342).
T4 sequence: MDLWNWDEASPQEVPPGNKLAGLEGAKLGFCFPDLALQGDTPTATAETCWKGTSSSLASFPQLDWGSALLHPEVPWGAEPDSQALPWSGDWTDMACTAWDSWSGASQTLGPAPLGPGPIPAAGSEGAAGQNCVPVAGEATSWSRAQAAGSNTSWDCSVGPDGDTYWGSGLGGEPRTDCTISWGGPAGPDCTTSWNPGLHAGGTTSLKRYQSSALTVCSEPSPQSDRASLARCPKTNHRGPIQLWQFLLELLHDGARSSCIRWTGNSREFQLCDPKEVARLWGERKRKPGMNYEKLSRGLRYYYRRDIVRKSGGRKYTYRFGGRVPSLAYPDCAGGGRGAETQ
The note with it: protein: recombinant; tags: N-terminal GST; dsDNA, one strand shown. The method in brief:
as §1

For another assay, the target named is T5, ELF3 (Homo sapiens, UniProt P78545 1-371).
T5 sequence: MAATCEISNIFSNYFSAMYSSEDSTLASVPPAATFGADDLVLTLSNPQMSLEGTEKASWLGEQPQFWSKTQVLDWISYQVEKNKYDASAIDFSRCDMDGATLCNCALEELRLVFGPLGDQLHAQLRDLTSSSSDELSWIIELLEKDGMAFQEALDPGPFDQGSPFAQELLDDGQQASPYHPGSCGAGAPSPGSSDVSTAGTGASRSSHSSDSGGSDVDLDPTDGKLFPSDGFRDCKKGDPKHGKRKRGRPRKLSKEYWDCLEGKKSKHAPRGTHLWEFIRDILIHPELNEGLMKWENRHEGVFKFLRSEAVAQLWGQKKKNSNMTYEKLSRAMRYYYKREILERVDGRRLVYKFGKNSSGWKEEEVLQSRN
Particulars: protein: recombinant; tags: N-terminal GST; dsDNA, one strand shown. The method in brief: as §1

The target in the next assay is CRX (Homo sapiens, UniProt O43186 1-299). The note with it: protein: recombinant; tags: N-terminal GST; dsDNA, one strand shown. The method in brief:
as §1

A further assay has as its target ETV1 (Homo sapiens, UniProt P50549 1-477). Particulars: protein: recombinant; tags: N-terminal GST; dsDNA, one strand shown. The method in brief: as §1
Another assay addresses T6, ERF (Homo sapiens, UniProt P50548 1-548).
T6 sequence: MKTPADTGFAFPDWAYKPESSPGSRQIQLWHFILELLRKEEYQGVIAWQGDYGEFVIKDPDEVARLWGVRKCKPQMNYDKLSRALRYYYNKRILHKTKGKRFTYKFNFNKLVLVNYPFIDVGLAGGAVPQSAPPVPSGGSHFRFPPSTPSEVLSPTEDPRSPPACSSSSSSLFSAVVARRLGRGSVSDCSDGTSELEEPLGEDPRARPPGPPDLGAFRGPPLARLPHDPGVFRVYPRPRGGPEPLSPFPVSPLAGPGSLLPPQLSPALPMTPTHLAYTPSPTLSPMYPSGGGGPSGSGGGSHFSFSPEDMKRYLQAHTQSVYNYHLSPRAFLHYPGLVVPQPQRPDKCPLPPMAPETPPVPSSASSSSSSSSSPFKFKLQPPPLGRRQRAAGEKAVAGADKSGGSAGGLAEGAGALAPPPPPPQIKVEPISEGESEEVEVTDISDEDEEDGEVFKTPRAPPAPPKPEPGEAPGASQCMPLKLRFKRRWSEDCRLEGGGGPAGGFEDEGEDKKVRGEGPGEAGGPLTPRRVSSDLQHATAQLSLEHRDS
The note with it: protein: recombinant; tags: N-terminal GST; dsDNA, one strand shown. The method, boiled down:
as §1

In the next assay the target is T7, ETV3L (Homo sapiens, UniProt Q6ZN32 1-361).
T7 sequence: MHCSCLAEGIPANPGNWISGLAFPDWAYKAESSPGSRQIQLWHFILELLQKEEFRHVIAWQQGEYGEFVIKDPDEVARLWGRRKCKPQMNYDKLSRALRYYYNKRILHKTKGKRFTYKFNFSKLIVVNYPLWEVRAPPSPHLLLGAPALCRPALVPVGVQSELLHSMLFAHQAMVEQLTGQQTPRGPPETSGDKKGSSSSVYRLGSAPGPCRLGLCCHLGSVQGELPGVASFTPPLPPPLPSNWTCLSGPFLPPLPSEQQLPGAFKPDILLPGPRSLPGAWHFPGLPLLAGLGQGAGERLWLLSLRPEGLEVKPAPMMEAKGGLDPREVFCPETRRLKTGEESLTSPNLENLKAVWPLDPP
The note with it: protein: recombinant; tags: N-terminal GST; dsDNA, one strand shown. The method in brief: as §1

In the next assay the target is T8, ETS2 (Homo sapiens, UniProt P15036 1-469).
T8 sequence: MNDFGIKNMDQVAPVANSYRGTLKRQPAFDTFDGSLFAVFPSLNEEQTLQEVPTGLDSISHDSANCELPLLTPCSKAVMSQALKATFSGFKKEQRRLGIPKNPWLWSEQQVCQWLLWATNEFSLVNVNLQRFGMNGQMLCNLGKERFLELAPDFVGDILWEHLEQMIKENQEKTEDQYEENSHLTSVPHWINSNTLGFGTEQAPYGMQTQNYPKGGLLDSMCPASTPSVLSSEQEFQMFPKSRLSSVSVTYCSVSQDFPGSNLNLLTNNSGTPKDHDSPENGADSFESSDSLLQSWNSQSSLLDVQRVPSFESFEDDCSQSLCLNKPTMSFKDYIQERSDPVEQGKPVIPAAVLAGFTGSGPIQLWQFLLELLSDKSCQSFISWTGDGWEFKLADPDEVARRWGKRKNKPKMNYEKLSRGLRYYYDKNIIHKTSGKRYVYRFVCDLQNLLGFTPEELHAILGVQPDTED
Particulars: protein: recombinant; tags: N-terminal GST; dsDNA, one strand shown. The method in brief:
as §1

A further assay concerns the target T9, SPDEF (Homo sapiens, UniProt O95238 1-335).
T9 sequence: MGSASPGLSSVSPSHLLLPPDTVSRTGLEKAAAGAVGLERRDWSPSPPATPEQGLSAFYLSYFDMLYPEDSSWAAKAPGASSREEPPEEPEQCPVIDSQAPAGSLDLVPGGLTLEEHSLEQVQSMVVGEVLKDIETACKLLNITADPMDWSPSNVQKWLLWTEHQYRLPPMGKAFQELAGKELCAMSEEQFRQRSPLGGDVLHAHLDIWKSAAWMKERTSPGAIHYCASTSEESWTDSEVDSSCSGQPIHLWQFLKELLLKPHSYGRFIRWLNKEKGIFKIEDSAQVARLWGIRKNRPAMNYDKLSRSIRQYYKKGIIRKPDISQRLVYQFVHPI
Particulars: protein: recombinant; tags: N-terminal GST; dsDNA, one strand shown. The method, boiled down:
as §1

The target of another assay is T10, ETV7 (Homo sapiens, UniProt Q9Y603 1-341).
T10 sequence: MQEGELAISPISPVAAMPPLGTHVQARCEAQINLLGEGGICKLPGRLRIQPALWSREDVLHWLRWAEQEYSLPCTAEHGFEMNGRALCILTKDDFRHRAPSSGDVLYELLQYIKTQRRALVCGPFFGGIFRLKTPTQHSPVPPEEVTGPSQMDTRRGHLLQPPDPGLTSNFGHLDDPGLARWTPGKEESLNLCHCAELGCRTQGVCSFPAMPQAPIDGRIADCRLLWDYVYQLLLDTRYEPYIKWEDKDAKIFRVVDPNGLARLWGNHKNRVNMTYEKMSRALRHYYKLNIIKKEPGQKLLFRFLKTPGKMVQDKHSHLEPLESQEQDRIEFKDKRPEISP
Particulars: protein: recombinant; tags: N-terminal GST; dsDNA, one strand shown. The method, boiled down:
as §1

Another assay addresses T11, ELF5 (Homo sapiens, UniProt Q9UKW6-2 1-255).
T11 sequence: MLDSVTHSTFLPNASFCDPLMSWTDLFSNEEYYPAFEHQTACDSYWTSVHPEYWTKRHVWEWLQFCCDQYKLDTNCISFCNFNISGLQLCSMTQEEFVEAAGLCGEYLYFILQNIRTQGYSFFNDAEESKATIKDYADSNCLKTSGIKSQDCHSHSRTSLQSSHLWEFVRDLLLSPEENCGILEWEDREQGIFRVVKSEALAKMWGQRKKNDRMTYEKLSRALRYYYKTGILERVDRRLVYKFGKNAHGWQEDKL
The note with it: protein: recombinant; tags: N-terminal GST; dsDNA, one strand shown. The method, boiled down: as §1

The next assay concerns the target T12, ETV3 (Homo sapiens, UniProt P41162-2 1-143).
T12 sequence: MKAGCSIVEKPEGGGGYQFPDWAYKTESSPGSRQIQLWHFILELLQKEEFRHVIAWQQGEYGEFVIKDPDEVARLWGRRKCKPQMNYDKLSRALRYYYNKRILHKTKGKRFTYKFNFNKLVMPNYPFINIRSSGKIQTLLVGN
Particulars: protein: recombinant; tags: N-terminal GST; dsDNA, one strand shown. The method, boiled down: as §1

In the next assay the target is ETV6 (Homo sapiens, UniProt P41212 1-452). The note with it: protein: recombinant; tags: N-terminal GST; dsDNA, one strand shown. The method in brief: as §1
Sequence of ETV6 (P41212 whole entry): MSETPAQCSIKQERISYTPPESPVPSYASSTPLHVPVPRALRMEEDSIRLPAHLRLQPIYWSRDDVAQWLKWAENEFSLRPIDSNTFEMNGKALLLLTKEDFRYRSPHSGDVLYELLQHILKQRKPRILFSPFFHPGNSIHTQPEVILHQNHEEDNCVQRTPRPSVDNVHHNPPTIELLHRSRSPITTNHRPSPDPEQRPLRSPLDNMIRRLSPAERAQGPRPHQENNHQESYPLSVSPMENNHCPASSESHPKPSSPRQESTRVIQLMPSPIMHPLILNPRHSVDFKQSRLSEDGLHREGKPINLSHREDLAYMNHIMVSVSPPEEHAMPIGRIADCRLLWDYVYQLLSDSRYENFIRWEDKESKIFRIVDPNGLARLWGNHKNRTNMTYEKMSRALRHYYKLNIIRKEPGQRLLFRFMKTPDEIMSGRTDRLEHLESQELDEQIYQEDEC

Sequence of ETV1 (P50549 whole entry): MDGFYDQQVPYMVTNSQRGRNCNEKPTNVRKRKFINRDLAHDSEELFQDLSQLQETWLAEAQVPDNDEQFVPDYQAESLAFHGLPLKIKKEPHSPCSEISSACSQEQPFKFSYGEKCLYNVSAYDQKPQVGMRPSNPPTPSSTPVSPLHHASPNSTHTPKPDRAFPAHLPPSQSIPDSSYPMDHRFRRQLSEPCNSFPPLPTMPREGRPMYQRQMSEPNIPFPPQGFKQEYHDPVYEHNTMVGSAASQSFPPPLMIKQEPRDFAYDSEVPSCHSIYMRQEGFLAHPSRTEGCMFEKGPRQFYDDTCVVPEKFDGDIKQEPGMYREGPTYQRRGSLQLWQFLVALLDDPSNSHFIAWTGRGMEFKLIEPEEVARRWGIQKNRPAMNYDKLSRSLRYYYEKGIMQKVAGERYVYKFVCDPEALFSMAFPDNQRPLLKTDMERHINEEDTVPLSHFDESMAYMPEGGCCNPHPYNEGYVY
Sequence of ELF4 (Q99607 whole entry): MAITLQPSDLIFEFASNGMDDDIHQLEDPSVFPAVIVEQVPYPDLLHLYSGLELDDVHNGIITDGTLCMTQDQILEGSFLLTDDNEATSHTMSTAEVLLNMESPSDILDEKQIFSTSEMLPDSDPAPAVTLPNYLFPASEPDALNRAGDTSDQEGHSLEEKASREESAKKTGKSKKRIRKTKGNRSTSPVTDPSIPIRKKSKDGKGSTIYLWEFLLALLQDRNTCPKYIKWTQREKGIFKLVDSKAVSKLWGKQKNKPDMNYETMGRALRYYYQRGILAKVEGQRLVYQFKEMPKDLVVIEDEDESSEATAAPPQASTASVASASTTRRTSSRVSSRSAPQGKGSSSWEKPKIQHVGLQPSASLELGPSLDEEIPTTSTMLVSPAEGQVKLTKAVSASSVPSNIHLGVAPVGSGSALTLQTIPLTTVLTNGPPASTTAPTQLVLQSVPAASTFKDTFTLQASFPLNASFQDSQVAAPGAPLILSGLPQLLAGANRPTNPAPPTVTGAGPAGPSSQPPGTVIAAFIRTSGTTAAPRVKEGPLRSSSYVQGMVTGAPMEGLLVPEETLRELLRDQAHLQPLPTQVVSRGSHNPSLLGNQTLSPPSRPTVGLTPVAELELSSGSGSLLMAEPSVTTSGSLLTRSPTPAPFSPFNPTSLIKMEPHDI
Sequence of HSF1 (Q00613 whole entry): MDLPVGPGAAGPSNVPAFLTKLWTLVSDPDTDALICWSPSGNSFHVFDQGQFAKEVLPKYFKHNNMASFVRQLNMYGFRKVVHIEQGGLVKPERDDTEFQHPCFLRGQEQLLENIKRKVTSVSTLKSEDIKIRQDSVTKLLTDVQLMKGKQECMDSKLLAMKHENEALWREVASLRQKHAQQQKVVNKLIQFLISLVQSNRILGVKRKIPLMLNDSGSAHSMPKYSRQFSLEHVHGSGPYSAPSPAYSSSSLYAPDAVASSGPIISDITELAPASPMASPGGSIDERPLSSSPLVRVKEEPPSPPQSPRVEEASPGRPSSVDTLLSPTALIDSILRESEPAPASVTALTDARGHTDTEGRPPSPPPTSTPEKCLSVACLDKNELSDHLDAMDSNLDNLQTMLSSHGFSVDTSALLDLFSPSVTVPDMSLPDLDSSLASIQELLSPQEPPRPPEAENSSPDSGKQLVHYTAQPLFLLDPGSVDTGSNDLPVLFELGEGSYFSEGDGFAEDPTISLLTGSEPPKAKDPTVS
Sequence of CRX (O43186 whole entry): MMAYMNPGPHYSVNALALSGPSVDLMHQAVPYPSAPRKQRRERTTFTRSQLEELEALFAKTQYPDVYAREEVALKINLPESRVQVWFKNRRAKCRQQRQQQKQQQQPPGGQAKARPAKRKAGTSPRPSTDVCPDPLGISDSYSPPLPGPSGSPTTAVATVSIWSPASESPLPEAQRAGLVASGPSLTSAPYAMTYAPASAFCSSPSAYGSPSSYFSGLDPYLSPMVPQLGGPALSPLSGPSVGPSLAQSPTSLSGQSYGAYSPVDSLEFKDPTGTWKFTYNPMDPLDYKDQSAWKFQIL
Sequence of ETV5 (P41161 whole entry): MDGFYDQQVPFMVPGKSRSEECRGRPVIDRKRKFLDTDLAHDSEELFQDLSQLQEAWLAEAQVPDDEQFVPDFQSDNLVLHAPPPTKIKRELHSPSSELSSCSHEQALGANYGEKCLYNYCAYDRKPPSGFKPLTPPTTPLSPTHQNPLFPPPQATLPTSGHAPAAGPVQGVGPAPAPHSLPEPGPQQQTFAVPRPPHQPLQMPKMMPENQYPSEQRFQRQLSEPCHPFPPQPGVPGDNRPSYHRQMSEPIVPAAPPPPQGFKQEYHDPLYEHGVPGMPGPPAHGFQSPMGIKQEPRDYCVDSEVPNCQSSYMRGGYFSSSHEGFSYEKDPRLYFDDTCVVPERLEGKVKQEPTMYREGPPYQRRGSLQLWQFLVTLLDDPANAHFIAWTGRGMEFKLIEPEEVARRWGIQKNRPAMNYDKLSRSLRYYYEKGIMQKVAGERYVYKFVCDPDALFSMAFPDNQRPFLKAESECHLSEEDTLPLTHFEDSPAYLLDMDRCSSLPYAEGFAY

CTGACT: the binding signal with FEV was 1.32 fold enrichment (6-mer frequency, TF over GST control); with ETV5, 1.23 fold enrichment (6-mer frequency, TF over GST control); with HSF1, 1.05 fold enrichment (6-mer frequency, TF over GST control); with SPIC, 1.24 fold enrichment (6-mer frequency, TF over GST control); with ELF4, 1.37 fold enrichment (6-mer frequency, TF over GST control); with ELK4 it was 1.22 fold enrichment (6-mer frequency, TF over GST control). Also, the binding signal was 1.48 fold enrichment (6-mer frequency, TF over GST control) with ETV2; 1.52 fold enrichment (6-mer frequency, TF over GST control) in the assay with ELF3; 1.07 fold enrichment (6-mer frequency, TF over GST control) in the assay with CRX; 1.4 fold enrichment (6-mer frequency, TF over GST control) with ETV1; 1.33 fold enrichment (6-mer frequency, TF over GST control) with ERF; 1.22 fold enrichment (6-mer frequency, TF over GST control) in the assay with ETV3L. Further, the binding signal with ETS2 is 1.42 fold enrichment (6-mer frequency, TF over GST control); with SPDEF it was 1.22 fold enrichment (6-mer frequency, TF over GST control); with ETV7, 1.33 fold enrichment (6-mer frequency, TF over GST control); with ELF5, 1.32 fold enrichment (6-mer frequency, TF over GST control); with ETV3, 1.28 fold enrichment (6-mer frequency, TF over GST control); in the assay with ETV6 it was 1.24 fold enrichment (6-mer frequency, TF over GST control).

Source of the values: article PMC7862700, “An all-to-all approach to the identification of sequence-specific readers for epigenetic DNA modifications on cytosine”.
